Assay results: PubChem BioAssay AID720519 (National Center for Advancing Translational Sciences (NCATS), 2013)
Results filed as inconclusive are left out. The call rests on the fitted dose curve; in most records, active means well fitted activation curve with a large enough effect; inconclusive means small, poorly fitted or top-dose-only effect; inactive means flat fitted curve, though single readings scatter.

Assay: qHTS for Inhibitors of Cell Surface uPA Generation: Confirmatory Assay for Cherry-picked Compounds; further: 0% is about no effect
Conditions: cell surface uPA activity generation, qHTS confirmation; series mostly up to 115 µM; inhibition: at the top concentration
Method in brief: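 RAW 264.7 cells at 4000/well, incubated overnight, then treated with compounds. After 24 h at 37 C, viability was read by ATPlite luminescence. An increase in signal indicates blocked uPA-dependent LF entry.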

inhibition, inactive:
CC1CCCN(S(=O)(=O)c2cccc([N+](=O)[O-])c2)C1 (centres undefined) 0.952%
CCNC(=S)NNC(=O)C(c1ccccc1)c1ccccc1 1.11%
COc1ccc(CNC(=O)C2(CC3CC(c4ccccc4)=NO3)CCNCC2)cc1 (centres undefined) -2.48%
O=C(COC(=O)/C=C/c1cccc(F)c1)Nc1ccccc1 -1.02%
Cc1oc(-c2ccccc2F)nc1CS(=O)(=O)CC(=O)NC1CCCC(C)C1C (centres undefined) -0.805%
Nc1nc2ccc(Br)cc2o1 -2.31%
CSCC[C@H](NC(=O)[C@H](Cc1ccccc1)n1c(=O)[nH]c2ccccc2c1=O)C(=O)N1CCC[C@H]1C(=O)O -1.26%
CC1CCCN(C(=O)c2ccc(CNc3c(N4CCCCC4)c(=O)c3=O)cc2)C1 (centres undefined) 0.63%
COc1ccc(CC(=O)Nc2nc(C)cs2)cc1OC -2.97%
O=C(CN1C(=O)CSCC1=O)NCc1ccc(F)cc1 -0.0415%
O=C1CCCC/C1=C\Nc1ccc(S(=O)(=O)Nc2cnc3ccccc3n2)cc1 -1.58%
O=C(Nc1ccc(Cl)cn1)C1CCCN(c2ncnc3c2nc2n3CCCCC2)C1 (centres undefined) -3.69%
COc1ccc(CNCCC2(C(C)C)CCOC(C)(C)C2)cc1 (centres undefined) -0.597%
O=C(O)COc1ccccc1/C=N/NC(=O)CNC(=O)c1ccco1 1.84%
Cc1ccc(C)c(N2N=C(C(=O)N(CC(C)C)c3c(N)n(Cc4ccccc4)c(=O)[nH]c3=O)CCC2=O)c1 -1.48%
O=C(Nc1ccc(Cl)cc1)Nc1nnc(-c2ccncc2)s1 -3.24%
CCOC(=O)N1CCc2c(sc3nc4n(c(=O)c23)N=C(C)CS4)C1 -1.91%
CCOc1ncccc1C(=O)NCc1ccccc1Cl 0.688%
CCCc1nc2c(=O)n(C)c(=O)[nH]c2n1CCC 1.04%
O=C(O)CNC(=S)N(Cc1ccccc1)Cc1cccnc1 -1.63%
CCN(CC)S(=O)(=O)c1cc(NC(=O)COC(=O)C2CCC2)ccc1C -0.16%
CCOC(=O)C1=C(C)N(Cc2ccccc2)C(=O)NC1c1ccc(OC)cc1 (centres undefined) -1.56%
Cc1ccc(S(=O)(=O)Nc2nc(C)cc(N/N=C/c3ccc(O)cc3)n2)cc1 -3.07%
CC1=C(C(=O)OCc2ccccc2)C(c2cccc([N+](=O)[O-])c2)NC(=O)N1 (centres undefined) -1.91%
COc1ccc(OC)c(N2C(=O)CC(Cc3cc(C)cc(C)c3)C2=O)c1 (centres undefined) -2.59%
Cc1ccc2sc(NNC(=O)c3ccc4c(c3)OCCO4)nc2c1C -3.56%
COC(=O)CCNS(=O)(=O)c1ccc2nsnc2c1 -0.28%
Cc1ccc(C(O)(COC(=O)C(C)C)COC(=O)C(C)C)c(O)c1 -2.69%
COc1cccc(NC(=O)c2nnn(CC(=O)Nc3cc(C)cc(C)c3)c2N)c1 1.65%
COC(=O)C(CCSC)NC(=O)Cn1ncc2c(=O)oc3ccccc3c21 (centres undefined) 0.519%
COc1ccc(C(=O)N2CCN(c3ccc(C(C)=O)cc3)CC2)cc1S(=O)(=O)N1CCCC1 -2.44%
CCn1nc(C)c(CNC(=O)C2CCC(=O)N(CCc3ccc(OC)cc3)C2)c1C (centres undefined) -1.73%
CC1CCCN(C(=O)c2ccc(-c3ccccc3Cl)o2)C1 (centres undefined) -3.9%
O=C1C[C@@H]2CCN3C(=O)CCC[C@@H]([C@H]23)[C@H]1Cc1ccccc1 -1.18%
COc1cccc2c1Oc1ncccc1N(C(=O)CCC(=O)NCc1ccc(C)cc1)C2 -1.4%
CCOC(=O)c1c(C)oc2ccc(OC(=O)COc3c(F)c(F)c(F)c(F)c3F)cc12 -0.536%
C[C@@]12C(=O)N(CC3CCCO3)CC(=O)N1[C@H]1c3cc(Cl)ccc3OC[C@@H]1[C@@H]2c1ccccc1 (some centres undefined) -2.79%
Cc1oc2c(Cl)c(Cl)c(O)c(CN(C)C)c2c1C(=O)c1ccc(Cl)cc1 4.02%
CC(C)c1ccc(NC(=O)COc2ccc(S(=O)(=O)N3CCOCC3)cc2)cc1 -0.157%
